The entries come from a sample that favours hits as a whole.
IDE exosite inh = exo-site inhibitors of human IDE, primary screen, biochemical, fluorescence anisotropy, probe displacement; Insulin-degrading enzyme (Homo sapiens), P14735; 17,000 tested, 6.3% active; purified IDE, FL-6b probe fluorescence polarization; stronger effect = lower value; AID 1259349, 2017; z-score at 20 µM;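 active means z-score of -3 or lower, meaning strong loss of probe binding signal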;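 further: His-tagged human IDE residues 42-1019 made in E. coli with 30 nM FL-6b probe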
Target sequence (P14735 42-1019 limits assumed): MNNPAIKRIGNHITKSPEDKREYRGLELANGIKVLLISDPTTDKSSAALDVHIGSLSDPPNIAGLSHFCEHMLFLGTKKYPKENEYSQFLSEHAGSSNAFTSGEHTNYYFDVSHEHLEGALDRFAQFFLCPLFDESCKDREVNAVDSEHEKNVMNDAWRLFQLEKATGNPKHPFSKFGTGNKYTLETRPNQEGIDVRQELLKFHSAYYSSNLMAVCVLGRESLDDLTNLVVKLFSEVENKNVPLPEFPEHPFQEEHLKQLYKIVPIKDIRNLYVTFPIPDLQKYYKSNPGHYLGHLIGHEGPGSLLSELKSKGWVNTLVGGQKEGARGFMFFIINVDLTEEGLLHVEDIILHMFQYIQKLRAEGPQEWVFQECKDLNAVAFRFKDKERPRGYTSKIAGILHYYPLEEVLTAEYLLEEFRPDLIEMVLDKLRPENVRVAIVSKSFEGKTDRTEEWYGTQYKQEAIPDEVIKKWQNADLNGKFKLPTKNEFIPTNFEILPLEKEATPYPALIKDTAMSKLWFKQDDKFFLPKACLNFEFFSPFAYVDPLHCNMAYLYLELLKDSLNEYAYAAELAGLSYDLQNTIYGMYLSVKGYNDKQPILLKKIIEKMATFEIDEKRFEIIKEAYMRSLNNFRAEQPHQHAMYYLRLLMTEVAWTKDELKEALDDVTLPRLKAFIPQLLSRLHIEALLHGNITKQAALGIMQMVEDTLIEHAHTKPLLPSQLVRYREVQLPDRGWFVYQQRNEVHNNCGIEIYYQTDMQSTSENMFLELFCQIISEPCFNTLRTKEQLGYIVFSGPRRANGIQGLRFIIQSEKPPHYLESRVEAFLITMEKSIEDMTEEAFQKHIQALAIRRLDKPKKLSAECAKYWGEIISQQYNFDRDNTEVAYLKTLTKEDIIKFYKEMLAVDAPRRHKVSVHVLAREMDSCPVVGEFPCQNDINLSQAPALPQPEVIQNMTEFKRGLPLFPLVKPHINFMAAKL
The depositor's hits bear a star; ! = not active in a repeat.

What do the screens show for `COCC(=O)N1CCCCN2[C@H](CO)[C@H](c3ccc(C#Cc4ccccc4)cc3)[C@@H]2C1`?
IDE exosite inh: -8.4*

How did Cn1cnc(S(=O)(=O)N2CCCCN3[C@@H](CO)[C@H](c4ccc(-c5cccc(F)c5)cc4)[C@@H]3C2)c1 do in these assays?
IDE exosite inh: 2.1

Results for OC[C@@H]1[C@@H](c2ccc(-c3ccc(F)cc3)cc2)[C@@H]2CN(Cc3ccccn3)CCCCN12 ?
IDE exosite inh: 0.32

What do the screens show for `Cc1ccccc1S(=O)(=O)N1C[C@@H](O)COC[C@@H]2O[C@H](CC(=O)N3CCCCC3)CC[C@H]21`?
IDE exosite inh: 0.41

How did COc1ccccc1-c1ccc(C2[C@@H]3CN(S(=O)(=O)c4ccc(C)cc4)C[C@H]2N3)cc1 (stereo partly drawn) do in these assays?
IDE exosite inh: -1.2

What do the screens show for `COc1ccccc1C#Cc1ccc([C@H]2[C@H](C#N)N(C(=O)C3CCCCC3)[C@H]2CO)cc1`?
IDE exosite inh: -6.3*

What do the screens show for `CCCNC(=O)N1CC(=O)N2[C@H](CO)[C@@H](c3ccc(C#Cc4cccc(OC)c4)cc3)[C@@H]2C1`?
IDE exosite inh: -3

Results for O=C(N[C@H]1C=C[C@H](CC(=O)N2CCN(c3ccccc3)CC2)O[C@@H]1CO)c1ccccc1 ?
IDE exosite inh: 3

What do the screens show for `C[C@@H](NC(=O)C[C@@H]1CC[C@H]2[C@H](COc3ccc(NC(=O)C4CCOCC4)cc3C(=O)N2C)O1)c1ccccc1`?
IDE exosite inh: -1.1

How did Cc1ccc(-c2ccc([C@@H]3[C@@H](CO)N4C(=O)CN(C(=O)c5ccncc5)C[C@@H]34)cc2)cc1 do in these assays?
IDE exosite inh: 2

What do the screens show for `O=C(C1CCCCC1)N1CC(=O)N2[C@H](CO)[C@@H](c3ccc(C#CCc4ccccc4)cc3)[C@H]2C1`?
IDE exosite inh: 0.63

How did CC(C)C#Cc1ccc([C@@H]2[C@@H](CO)N3C(=O)CN(C(=O)Cc4ccccc4)C[C@H]23)cc1 do in these assays?
IDE exosite inh: -0.46

What do the screens show for `CCC(=O)N1[C@H](CO)[C@H](c2ccc(-c3ccccc3OC)cc2)[C@H]1CNC(C)=O`?
IDE exosite inh: -8.2*

Results for Cc1ccc(-c2ccc([C@@H]3[C@H](CO)N4CCCCN(C(=O)Nc5ccccc5)C[C@@H]34)cc2)cc1 ?
IDE exosite inh: 4

How did N#C[C@@H]1N[C@@H](CO)[C@H]1c1ccc(C#Cc2ccc(F)cc2)cc1 do in these assays?
IDE exosite inh: 1.1

How did COc1cccc(CNC(=O)C[C@H]2CC[C@@H]3[C@@H](COc4ccc(NC(=O)c5cccs5)cc4C(=O)N3C)O2)c1 do in these assays?
IDE exosite inh: -0.15

Results for O=C(NC1CCCCC1)N1CC(=O)N2[C@@H](CO)[C@@H](c3ccc(-c4ccccc4)cc3)[C@@H]2C1 ?
IDE exosite inh: -3.7*

How did CN(C)C(=O)c1cccc(-c2ccc([C@@H]3[C@@H](C#N)N(C(=O)C4CCCCC4)[C@@H]3CO)cc2)c1 do in these assays?
IDE exosite inh: 4.2

What do the screens show for `CCC(=O)N1CCCCN2[C@H](CO)[C@H](c3ccc(C#Cc4ccccc4F)cc3)[C@H]2C1`?
IDE exosite inh: -1.1

How did O=C(NC[C@H]1N[C@H](CO)[C@H]1c1ccc(-c2ccccc2F)cc1)c1ccccn1 do in these assays?
IDE exosite inh: -4.7*

Results for COc1ccccc1-c1ccc([C@H]2[C@H](CO)N3CCCCN(S(=O)(=O)c4cn(C)cn4)C[C@@H]23)cc1 ?
IDE exosite inh: 0.67

What do the screens show for `CCC(=O)N1C[C@H](O)COC[C@H]2O[C@@H](CC(=O)NCc3ccc(Oc4ccccc4)cc3)CC[C@@H]21`?
IDE exosite inh: -1.1

How did COCC(=O)N1CCCCN2[C@H](CO)[C@H](c3ccc(-c4ccc(C)cc4)cc3)[C@H]2C1 do in these assays?
IDE exosite inh: 0.099

How did COc1cccc(-c2ccc([C@H]3[C@@H](CO)N4CCCCN(S(=O)(=O)c5cccs5)C[C@@H]34)cc2)c1 do in these assays?
IDE exosite inh: 2

What do the screens show for `O=C(Nc1ccccc1F)N1CC(=O)N2[C@@H](CO)[C@@H](c3ccc(-c4ccc(F)cc4)cc3)[C@@H]2C1`?
IDE exosite inh: 2.5

What do the screens show for `CS(=O)(=O)N1CC(=O)N2[C@H](CO)[C@@H](c3ccc(C#Cc4ccc(F)cc4)cc3)[C@H]2C1`?
IDE exosite inh: 0.85

Results for O=C(c1ccncc1)N1C[C@@H]2N[C@H](C1)C2c1ccc(/C=C/c2ccccc2)cc1 (stereo partly drawn) ?
IDE exosite inh: -14*!

How did CCCNC(=O)N1C[C@H](C)[C@H](OC)CN(C)C(=O)c2ccc(NC(=O)CC)cc2OC[C@H]1C do in these assays?
IDE exosite inh: -0.044

How did COc1ccc(C#Cc2ccc([C@H]3[C@@H](CO)N4C(=O)CN(C(=O)c5ccncc5)C[C@@H]34)cc2)cc1 do in these assays?
IDE exosite inh: 0.67

Results for CO[C@@H]1CN(C)C(=O)c2cc(NC(=O)NC(C)C)ccc2OC[C@@H](C)N(Cc2ccccc2)C[C@H]1C ?
IDE exosite inh: -0.52

What do the screens show for `Cc1cccc(-c2ccc([C@@H]3[C@H]4CN(C(=O)c5cccnc5)CC(=O)N4[C@H]3CO)cc2)c1`?
IDE exosite inh: -18*

What do the screens show for `CS(=O)(=O)N1CCCCN2[C@H](C1)[C@@H](c1ccc(C#Cc3ccccn3)cc1)[C@@H]2CO`?
IDE exosite inh: -3.3*

Screening data: PubChem, Broad Institute
